For 54 compounds, INHIBITION results are on record in ChEMBL document CHEMBL4513216, “Probing the Open Global Health Chemical Diversity Library for Multistage-Active Starting Points for Next-Generation Antimalarials” (ACS Infect Dis, 2020).

Structures are written as SMILES. Among all 68,000 compounds or so, about 2,700 (4%) showed an effect of 50% or more. The sample as a whole holds a higher share of strong results than the screen did.

This assay has as its system Plasmodium berghei. The experiment in a line: Screen against P. berghei liver stage (PbLuc), transformed with Luciferase, at 2uM. The class given is functional, HepG2. The following applies: tested at 2 uM.
Take `Cn1nc(C2CC2)c2c1NC(=O)CC2c1cc(CN2CCCC2)cs1` (centres undefined): the INHIBITION was found to be 73.26%.
In the case of `CS(=O)(=O)N1CCOCC2(CN(Cc3ccc(F)cc3)CCO2)C1` (centres undefined), the INHIBITION is given as -64.46%.
For `O=C(N[C@H]1COC[C@@H]1N1CCCC1)c1c[nH]nc1C1CCCCC1`, the INHIBITION is reported as 77.54%.
Take `c1cnn([C@@H]2CN(Cc3nccs3)[C@@H]3CCCO[C@@H]32)c1`: the INHIBITION is 13.61%.
In the case of `O=S(=O)(NCCCn1cncn1)c1ccc2c(c1)CCCC2`, the INHIBITION is listed as -5.74%.
Under `O=C(N[C@@H]1CCC[C@@H](N2CCCC2)[C@@H]1O)c1cc2ccccc2[nH]1` stands 14.49%.
With `CCC(=O)N1CCc2nc(N3CCOCC3)nc(N(C)C)c2CC1`, the INHIBITION was determined as 54.62%.
Turning to `COc1ccc(C(=O)NS(=O)(=O)c2cncc(Br)c2)cc1`, the INHIBITION came out at 53.12%.
Under `COCCC(=O)NCCn1nc(C2CCNC2)c2cccnc21` (centres undefined) stands 49.9%.
In the case of `COCC1Cn2nnc(-c3cnn(C)c3)c2CN1Cc1ccsc1` (centres undefined) it was 33.14%; in that of `O=C(NCc1cc[nH]n1)N1CCN(c2ncccn2)CC1`, -23.42%.
Turning to `COc1cccc(-c2cc(C(=O)NCCCn3cnnc3)[nH]n2)c1`, the INHIBITION was determined as -48.78%.
In the case of `c1ncn(CC2CN(CCCOc3ccc4c(c3)OCO4)CCO2)n1` (centres undefined), the INHIBITION was found to be 53.98%.
As to `Cc1nc(CNC(=O)Nc2ccc(N(C)C)nc2)sc1C`, the INHIBITION is on record as 74.34%.
Under `CCCc1cc(C(=O)N(C)Cc2cccc3ncccc23)n(C)n1` stands -24.24%; under `O=C(O)c1c(-c2cncnc2)ncc2c1CCN(Cc1cccnc1)C2`, 11.98%.
Consider `COc1ccc2c(OCC(=O)NC(C)(C)C)ccnc2c1`, for which the INHIBITION came to -3.8%.
`CN(CCOc1ccc(C#N)cc1)CC1CCS(=O)(=O)C1` (centres undefined): the INHIBITION was found to be 14.59%.
Take `N#Cc1nc(COc2ccc3c(c2)OCO3)oc1NC1CC1`: the INHIBITION was 51.42%.
Under `CNC(=O)CN1CCOCC2(C1)CN(C(=O)C(C)C)CCO2` (centres undefined) stands -6.94%; under `O=S(=O)(Cc1ccccc1Cl)NCCCN1CCCC1`, 49.88%.
`O=C(Cn1cc(Cl)cn1)N1CCCC(c2cc3ccccc3cn2)C1` (centres undefined): the INHIBITION came out at 36.98%.
In the case of `CCOCc1nc2c(c(N3CCCn4nc(C)cc4C3)n1)CCNCC2` it was -31.55%; in that of `O=C(c1ccco1)N1C[C@@H]2OCCN(c3ncccn3)[C@@H]2C1`, 41.73%.
Turning to `Cc1cnn(CC2CCCN2C(=O)c2cnc3n[nH]c(C)c3c2)c1` (centres undefined), the INHIBITION is recorded as -27.31%.
Regarding `Cc1cc(N)cc(C2CN(Cc3cc[nH]n3)CCO2)n1` (centres undefined), the INHIBITION is reported as 26.14%.
Under `COc1ccnc(NCc2ccccc2Cn2cccn2)n1` stands -136.67%; under `COCc1ccccc1NC(=O)c1ccoc1`, -38.36%; under `CCc1ccc(CN(C)Cc2nc(COc3ccccc3)no2)nc1`, 64.2%.
Under `CC(C)(C)CCN1CCN(Cn2nccc2-c2cccnc2)CC1` stands -15.83%; under `CC1c2ccsc2CCN1Cc1cc2c(cc1O)OCO2` (centres undefined), 12.7%; under `CS(=O)(=O)N1CC2(CCN(C(=O)c3csnn3)CC2)c2ccccc21`, 54.01%.
As to `CC1CCCCN1C(=O)c1ccn(COc2ccc(F)cc2)n1` (centres undefined), the INHIBITION was -12.84%.
Take `O=C(c1ccoc1)N1CCO[C@]2(CCC[C@@H]2COCc2ccncc2)C1`: the INHIBITION is 35.48%.
In the case of `CCCN1CCCn2c(nc(CNC(=O)c3ccsc3)cc2=O)C1` it was -2.19%; in that of `CCc1ccc(C(C)NC(=O)N2CCC(n3cncn3)CC2)cc1` (centres undefined), 38.06%; in that of `CS(=O)(=O)CCCNC1(c2cccc(Cl)c2)CCCC1`, 17.2%.
Consider `Cc1cc(C(=O)NCc2c(C)nn(C)c2C)nc(N2CCCC2)n1`, for which the INHIBITION is listed as -70.38%.
In the case of `CCCS(=O)(=O)N1C[C@@H](c2nc(C)no2)C[C@H]2OCC[C@H]21` it was -27.12%; in that of `CN(CCn1nc2ccccn2c1=O)CC(=O)NC1CC1`, 16.6%; in that of `COc1ccccc1C1(CNc2ncc(S(N)(=O)=O)s2)CC1`, 7.67%.
In the case of `Cc1cnn(CC2CCCN2C(=O)c2cccc(CC#N)c2)c1` (centres undefined), the INHIBITION was -17.11%.
Consider `CCCc1cc(N(CCOC)CC(F)F)n2ncnc2n1`, for which the INHIBITION is 55.18%.
Regarding `c1cc(CNCc2ccc3c(c2)CCO3)cc(N2CCOCC2)n1`, the INHIBITION came to 57.82%.
Turning to `Cc1nn(C)c(Cl)c1C1CCCN1C(=O)c1ccc(O)nc1` (centres undefined), the INHIBITION is on record as -36.73%.
On to `CC(C)CNC(=O)CN1C=Nc2ccccc2S1(=O)=O`, for which the INHIBITION was determined as 21.89%.
As to `O=C(O)c1cc(-c2cc[nH]n2)cc(S(=O)(=O)N2CCCCCC2)c1`, the INHIBITION is reported as 23.17%.
Consider `CCc1ccc(CN(C)C(=O)c2cnc3c(c2)nc(N)n3CC)nc1`, for which the INHIBITION is 17.5%.
Regarding `CCc1nc(CN(C)c2nccc(N3CCCC(O)C3)n2)no1` (centres undefined), the INHIBITION is reported as 11.38%.
Turning to `CC(=O)c1c(F)cccc1NCC(O)c1ccc(F)c(F)c1` (centres undefined), the INHIBITION is on record as 4.26%.
For the compound `O=C(N[C@@H]1CNCCC[C@H]1O)c1ccc(OCCN2CCOCC2)cc1`, the INHIBITION worked out at 36.99%.
On to `COc1ccc2cc(NC(=O)CCNc3nc(C)cc(C)n3)cnc2c1`, for which the INHIBITION was -6.83%.
On to `CN(C)C(=O)CNC(=O)c1cc2ccccc2nc1N1CCCC1`, for which the INHIBITION is recorded as 8.74%.
Regarding `CCOC(=O)c1cnn(-c2cc(Oc3cccc(C)c3)ncn2)c1N`, the INHIBITION was -58.53%.
